# Measured potencies and affinities stand elsewhere. Calls of active or inactive are those of the source.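 Rule for the calls: active = compounds lowering ATP signal whose fitted half-maximal concentration is at most twice the top tested dose; inconclusive = flat fit with 30 to 70% loss, or bad fit; inactive = the rest.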
# Test: cytotoxicity in MITF-independent A375 cells – cell-based, CellTiter-Glo luminescence, dry powder, set 4, counter-screen for MITF inhibitor project, dose response (AID 624364)
# Details: CellTiter-Glo ATP luminescence, 24 h; series mostly up to 35 µM
row,Structure (SMILES),outcome
1,CN1CCN(C2=C(NS(=O)(=O)c3cccs3)C(=O)c3ccccc3C2=O)CC1,inactive
2,COc1ccc(C2=C(NC(=O)c3ccc(OC)cc3-c3cccc(OC)c3)C(=O)c3ccccc3C2=O)cc1,inactive
3,C=CCNC1=C(NCCCN2CCOCC2)C(=O)c2ccccc2C1=O,inactive
4,C=CCNC1=C(NCC=C)C(=O)c2ccccc2C1=O,inactive
5,O=C(NC1=C(N2CCN(c3ccccc3)CC2)C(=O)c2ccccc2C1=O)c1ccccc1,inactive
